Hits are enriched below; roughly 10% of the tested compounds scored in any of these assays.
G9a inh – qHTS Assay for Inhibitors of Histone Lysine Methyltransferase G9a; G9a H3K9 monomethylation, AlphaScreen, 2 h; hit rate 8.8% among 350,000; AID 504332, 2011; Potency, µM (titrated, usually from 102 µM), for the others: at the highest dose activity, negative = inhibition, hits mostly inhibitors; also: % is scaled to controls: 0 for no effect and ±100 for the full control effect; nearly all actives have a fitted effect of over 75% in size
Target sequence (Q96KQ7 913-1193 limits assumed): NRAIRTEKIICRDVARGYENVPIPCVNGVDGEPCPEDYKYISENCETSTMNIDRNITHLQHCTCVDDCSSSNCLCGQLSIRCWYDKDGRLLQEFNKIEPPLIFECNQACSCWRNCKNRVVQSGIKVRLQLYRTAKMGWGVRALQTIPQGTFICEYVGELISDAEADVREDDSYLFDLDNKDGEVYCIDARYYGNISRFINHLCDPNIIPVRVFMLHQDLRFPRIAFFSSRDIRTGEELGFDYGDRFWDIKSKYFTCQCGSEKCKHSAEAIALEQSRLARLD
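Compounds were preincubated with 20 nM G9a for 15 min, after which biotinylated H3K9 peptide (500 nM) and SAM (20 uM) started a 2 h room-temperature reaction. Monomethylated product was quantified by antibody-based AlphaScreen chemiluminescence.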
GLS inh – qHTS for Inhibitors of Glutaminase (GLS); Glutaminase kidney isoform, mitochondrial (Homo sapiens), O94925; GLS enzymatic activity, qHTS titration; Potency, µM (series often up to 45.5 µM), for the others: at the top dose activity change, negative = inhibition, actives largely listed as inhibitors; hit rate 0.21% among 410,000; AID 624170, 2012; also: % is scaled to controls: 0 for no effect and ±100 for the full control effect
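Assay buffer: 45 mM KH2PO4 pH 8.2, 0.02% Tween-20. hKGA acts on L-glutamine (1 mM solution added); product glutamate is reported by an oxidase/peroxidase Amplex Red coupling, with fluorescence taken at baseline and 30 min.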
BAZ2B block – qHTS Assay for Inhibitors of BAZ2B; Bromodomain adjacent to zinc finger domain protein 2B (Homo sapiens), Q9UIF8; Potency, µM (doses to about 114 µM), for inactives: at the top dose activity change, negative = inhibition, usual class: inhibitors; AID 504333, 2011; hit rate 4.4% among 360,000; AlphaScreen BAZ2B-H3K14Ac peptide displacement; also: % is scaled to controls: 0 for no effect and ±100 for the full control effect; nearly all actives have a fitted effect of over 60% in size
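Complex of BAZ2B and biotin-H3K14Ac (50 nM apiece) forms over 30 min at RT, then faces library compounds up to 110 uM for another 30 min; AlphaScreen beads added, 20 min dark incubation, luminescence read.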
HP1b chromo inh – HTS for Inhibitors of HP1-beta Chromodomain Interactions with Methylated Histone Tails; Chromobox protein homolog 1 (Homo sapiens), P83916; AlphaScreen HP1-beta / biotin-H3K9me3 peptide binding; Potency, µM (titrated, usually from 114 µM), without a hit: at the top dose activity change, negative = inhibition, most hits filed as inhibitors; hit rate 0.56% among 390,000; AID 540317, 2011; also: nearly all actives have a fitted effect of over 70% in size
Target sequence (P83916 whole entry, looked up): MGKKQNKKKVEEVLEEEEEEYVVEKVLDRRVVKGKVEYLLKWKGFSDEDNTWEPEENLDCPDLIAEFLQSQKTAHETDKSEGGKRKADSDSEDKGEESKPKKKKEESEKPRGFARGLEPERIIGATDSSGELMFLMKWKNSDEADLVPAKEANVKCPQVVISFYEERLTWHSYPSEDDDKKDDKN
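HP1-beta protein (50 nM final) preincubated 30 min at room temperature with biotinylated H3(1-18)K9me3 peptide (50 nM) in PBS pH 7.4, 0.01% Tween-20, then compound added for 30 min. AlphaScreen streptavidin donor/nickel chelate acceptor beads (10 ug/mL final), 30 min dark, luminescence read.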
JMJD2A Tudor inh – qHTS Assay for Inhibitors of JMJD2A-Tudor Domain; AlphaScreen JMJD2A-Tudor / H3K4me3 peptide binding; Potency, µM (series often up to 114 µM), without a hit: at the top dose activity change, negative = inhibition, usual class: inhibitors; hit rate 4.4% among 390,000; also: % is scaled to controls: 0 for no effect and ±100 for the full control effect; nearly all actives have a fitted effect of over 50% in size
* marks the source's active call; other numbers are inactive results; ? = inconclusive; . = not tested or not shown; [ ] = remark or other dose. Calls follow the shape of the dose curve; as a rule, active = well fitted curve in the direction sought with a large enough effect; inconclusive = small, poorly fitted or top-dose-only effect, or another doubt; inactive = no such curve, though single readings can be large; an effect the other way counts as inactive or inconclusive. Potency is read from the fitted curve at half-maximal effect.

SMILES	G9a inh	GLS inh	BAZ2B block	HP1b chromo inh	JMJD2A Tudor inh
COc1ccc(Cl)cc1NC(=O)CCn1nc(C)cc1C	-2%[59 µM]	-4%	71µM*	10%	?
CC(C)(C)c1ccc(S(=O)(=O)Nc2noc3ccccc23)cc1	6%	-2%	-15%	16%	-11%
N#Cc1ccc(NC(=O)Cn2c3[n+](c4ccc(C(F)(F)F)cc42)CCCCC3)cc1	?	0%	-13%	-8%	14µM*
CN(C)c1ccc(C(=O)OCC(=O)Nc2ccc(S(N)(=O)=O)cc2)cc1	?	-2%	.	?	56µM*
COc1cc(C(=O)NNC(=O)c2ccco2)cc(OC)c1OC	22%[59 µM]	25%	9%	18%	-2%
COc1ccc(S(=O)(=O)Nc2ccc3c(c2)OCO3)cc1	2%[59 µM]	23%	-10%	19%	-15%
COc1ccc(C(=O)N2C(=S)NC(=O)/C2=C\c2ccc(C)cc2)cc1	-1%[59 µM]	3%	50µM*	-23%	50µM*
Cc1nnc(NC(=O)CN2C(=O)c3ccccc3S2(=O)=O)s1	50µM*	-1%	-2%	22%	-28%
COCC(C)NCc1ccc(OC)c(Br)c1 (stereo not given)	?	3%	50µM*	?	18µM*
O=C(COc1cc2oc(=O)c3c(c2cc1Cl)CCCC3)N1C[C@H]2C[C@@H](C1)c1cccc(=O)n1C2	-18%	8%	-35%	1%	-20%
CCc1ccc(Nc2nnc(SCC(=O)Nc3cccc(S(=O)(=O)NC4=NCCCCC4)c3)s2)cc1	6.3µM*	9%	-30%	9%	-32%
O=C(CCN1CCOCC1)NNC(=S)NC(=O)c1ccc(Br)cc1	7.9µM*	-3%	-37%	6%	?
CC[C@]12c3[nH]c4ccc(Cl)cc4c3CCN1C(=O)[C@@H](CC(=O)NCc1cccc(C(F)(F)F)c1)C[C@@H]2C(=O)N1CCN(C(=O)c2ccco2)CC1	.	-5%	.	18%	-23%
CCN(CC)C(=O)/C(=C\c1cccc([N+](=O)[O-])c1)NC(=O)c1ccco1	1%[59 µM]	9%	3%	3%	-21%
Cc1ccc(CNC(=O)c2sc3ccc(S(=O)(=O)N4CCCCC4)cc3c2N)cc1	45µM*	.	0%	.	.
Fc1ccccc1CN1CCCCCCC1	-50%[12.7 µM]	0%	50µM*	?	4µM*
CCC(C)Nc1nc(SC(C(C)=O)C(C)=O)nc(N(C)C)n1 (stereo not given)	21%[59 µM]	-13%	?	4%	?
Cc1[nH]c(=O)c(C#N)cc1-c1ccc2nccn2c1	13µM*	1%	.	.	.
COc1ccc(CNc2ccc3c(c2)nc(C)n3C)cc1	3.5µM*	21%	-28%	-1%	-30%
COc1ccc(/C(C)=N/NC(=O)CNC(=O)Cc2ccccc2)c(OC)c1	.	4%	2%	43%	-9%
CCSC1=C(C#N)C(c2ccc3c(c2)OCO3)C2=C(CCCC2=O)N1 (stereo not given)	-32%	0%	?	28%	5%
COc1ccccc1C1C(C(=O)c2ccco2)=C(O)C(=O)N1c1cc(C)on1 (stereo not given)	?	1%	-21%	25%	-9%
Brc1ccc(Cn2c(-c3cncs3)nc3ccccc32)cc1	10%[59 µM]	-2%	-22%	30%	-33%
CCOc1ccc(CNC(=O)CS(=O)(=O)Cc2nc(-c3ccc(OC)cc3)oc2C)cc1	8%	-2%	4%	27%	-9%
COc1ccc2c(c1)O/C(=C\c1ccco1)C2=O	.	3%	14µM*	?	?
SMILES	G9a inh	GLS inh	BAZ2B block	HP1b chromo inh	JMJD2A Tudor inh
Cn1c2c(c(=O)n(C)c1=O)C(c1ccccc1F)C(C#N)=C(N)O2 (stereo not given)	16µM*	0%	-6%	54%	-13%
Cc1cc(N=Nc2ccccc2)c(NCC(O)C(O)C(O)CO)cc1C (stereo not given)	20µM*	28%	16µM*	?	45µM*
O=[N+]([O-])c1ccccc1/C=C/C=N/Nc1nc(N2CCCCC2)nc(N2CCCCC2)n1	40µM*	5%	?	?	?
Cc1c(C(=O)NCc2ccco2)oc2c(F)cccc12	7%[12.7 µM]	-25%	?	12%	-33%
N#Cc1nc(-c2ccc(OCc3ccccc3)cc2)oc1NCc1cccnc1	?	-4%	.	-18%	-23%
COc1ccc(C(=O)CSc2nnc(-c3cc4ccccc4cc3O)n2Cc2ccco2)cc1	-69%	12%	-1%	48%	-30%
O=C(CN1CCCC1)N1CCCc2ccccc21	.	0%	50µM*	?	3.5µM*
CCOC(=O)NC(O)C(=O)c1ccc(F)cc1 (stereo not given)	?	-5%	-14%	32%	-19%
COC(=O)NC(NS(=O)(=O)c1ccccc1)(C(=O)OC)C(F)(F)F (stereo not given)	12%	51%	16%	-1%	-13%
CCCOc1cccc(C2/C(=C(/O)c3ccc(OC)cc3)C(=O)C(=O)N2CCN(C)C)c1 (stereo not given)	50µM*	25%	2%	17%	-26%
Cc1cc(C(=O)OCC(=O)NC2CCCC2)c2ccccc2n1	-1%[0.501 µM]	8%	-4%	27%	-14%
O=C(Cn1c2[n+](c3ccc(C(F)(F)F)cc31)CCCCC2)Nc1ccc(Br)cc1	35µM*	-6%	?	38%	-4%
COc1ccc(N2CCN(C(=O)CSc3nnc4n3C(C)(C)Cc3ccccc3-4)CC2)cc1	?	4%	?	-2%	-32%
C=CCNc1nc(-c2c(C)nc3ncccn23)cs1	5%[0.501 µM]	4%	-4%	14%	-11%
Cc1ccc[n+](-c2[nH]c(=O)sc2/C=N/N=C(\[O-])CCn2c3ccccc3c3ccccc32)c1	0%	2%	-23%	-10%	-17%
Cc1cccc(-n2nnnc2SCC(=O)NC2CCCC2)c1	.	4%	.	1%	-2%
Cc1nc2cc(C(=O)O)ccc2n1-c1ccc(C(C)C)cc1	16µM*	-3%	?	-6%	-27%
O=C(Nc1ccccn1)C1CCN(S(=O)(=O)c2cccs2)CC1	-6%	-1%	0%	7%	-9%
Cc1cccc(NC(=O)c2sc3nc(N)c(C#N)cc3c2N)c1	10µM*	17%	-10%	12%	35µM*
CCC(c1nnnn1Cc1ccccc1)N1CCN(c2ccc(OC)cc2)CC1 (stereo not given)	13µM*	20%	?	-4%	?
CCOc1cc(C2NC(=O)c3c(sc4c3CCN(C)C4)N2)ccc1OC(=O)c1ccc(Br)cc1 (stereo not given)	-1%[59 µM]	-4%	4%	53%	-8%
Fc1ccc(CN2CCCCCCC2)c(F)c1	?	1%	50µM*	?	3.2µM*
COc1ccccc1C1/C(=C(/O)c2ccc(C)cc2)C(=O)C(=O)N1CCN1CCOCC1 (stereo not given)	28µM*	14%	-4%	29%	-11%
